This is one part of a sample in which hits are shown more often than they occur.
Pf Dd2 inh = qHTS Primary assay for Inhibitors of Plasmodium falciparum Dd2 growth in vitro | Potency, µM (doses to about 28.9 µM), actives largely listed as inhibitors | P. falciparum Dd2 growth, SYBR Green, 72 h | actives 4.3% (n = 120,000); active = well fitted inhibition curve with a large enough effect; also: nearly all actives have a fitted effect of over 65% in size
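Infected erythrocytes (Dd2, 0.3% parasitemia, 2.5% hematocrit final) are added to compound in RPMI-1640/Albumax II medium, grown 72 h at 37C in low oxygen, then lysed with saponin/Triton-X containing SYBR Green and read by fluorescence.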
A number is an active result; – = inactive; [ ] = another dose, or the depositor's remark.

SMILES	Pf Dd2 inh
O=C1NCN(Cc2ccc(Cl)cc2)C12CCN(Cc1ccsc1)CC2	8.91µM
Cc1scc(CN2CCN(c3ccc(F)cc3)CC2)c1C	–
CCN(CC)S(=O)(=O)c1ccc2c(c1)c(=O)c(C(=O)NCc1ccccc1Cl)cn2C	–
CCOc1ccccc1CNC(=O)C1CCN(S(=O)(=O)c2ccc3[nH]c(=O)ccc3c2)CC1	–
COc1ccc(CN2CCc3oc(C)c(C(=O)N4CCOCC4)c3C2)cc1	–
COc1ccccc1CNS(=O)(=O)c1cc(Br)cc2c1N(C(=O)C1CC1)CC2	–
CS(=O)(=O)N1CCC(CC(=O)N2CCN(C3CCCC3)CC2)C1 (centres undefined)	–
CN(Cc1ccnn1C)C1CCOc2ccccc21 (centres undefined)	–
Cn1c(CO[C@H]2CN(S(=O)(=O)Cc3ccccc3)C[C@H]2F)nc2ccccc21	–
COCCCN1C(=O)CC[C@H]2CN(C(=O)c3ccc(CN)cc3)CC[C@H]21	–
Cc1ccccc1Cn1nnc2c(=O)[nH]c(C3CCCN(C(=O)c4ccc(F)cc4)C3)nc21 (centres undefined)	–
Cc1csc(NC(=O)c2ccc3c(c2)OCC(=O)N(C)C3)n1	–
COCCNC(=O)[C@H]1CN2CC[C@H]1C[C@@H]2Cn1cc(-c2ccccc2)nn1	–
COc1ccccc1CNS(=O)(=O)c1ccc(-c2cnc(C3CC3)o2)cc1	–
O=C(Cc1ccccc1F)N1CCC(N2CC3CC(C2)[C@H]2CCCC(=O)N2C3)CC1 (some centres undefined)	–
COc1ccc(-c2nc3c(c(=O)[nH]2)CCN(C(=O)Nc2cc(F)cc(F)c2)C3)cc1	–
Cc1cc(NC(=O)Cn2ccn3nc4c(c3c2=O)CCCC4)no1	–
COc1ccc(OC)c2nc(-c3cccc(Cl)c3)c(CN3CCC(O)CC3)cc12	–
CN1CCN(c2nc3c(c(=O)[nH]2)CCN(Cc2ccccc2)CC3)CC1	–[5.79 µM]
COc1ccc(Cl)cc1NC(=O)CSC1=Nc2ccccc2C2=NC(CC(=O)NCc3cccs3)C(=O)N12 (centres undefined)	11.2µM
O=C1Cc2c(-c3ccccc3OCc3ccccc3)n[nH]c2CN1Cc1ccccn1	10µM
Cc1ccccc1N1CCCN(Cc2cccc(CCN)c2)CC1	8.9µM
CN1CCc2c([nH]c3ccccc23)C12CCN(C(=O)Cc1cccnc1)CC2	–
COc1ncccc1CNC[C@H]1Cn2c(-c3ccc(F)cc3)cnc2CO1	25µM
COc1ccc(Cl)cc1C(=O)Nc1c2c(nn1-c1ccc(Cl)cc1)CS(=O)(=O)C2	–
SMILES	Pf Dd2 inh
COc1cc(NC(=O)CSc2nc3ccccc3nc2Cc2ccc(Cl)cc2)cc(OC)c1	–
CCOc1ccc2c(c1)c(=O)c(C(=O)c1ccc(CC)cc1)cn2CC(=O)Nc1ccccc1OC	–
CCN1CCC(N(Cc2ccc(F)cc2)C(=O)Nc2ccc(C)c(F)c2)CC1	11µM
CCc1ccc(CNC(=O)c2cc(-c3ccc(Cl)s3)nc3ccccc23)cc1	–
CC(C)n1cnnc1-c1nn(C)c2c1CN(C(=O)Cc1c[nH]c3ccccc13)CC2	8.91µM
COc1cccc(CNC(=O)CC2CCCCN(C)C2=O)c1OC (centres undefined)	–
Cc1cccc(CNC(=O)CCn2ccn3nc4c(c3c2=O)CCCC4)c1	–
COc1ccccc1NC(=O)CSc1nc2nccnc2c(=O)n1CCc1c[nH]c2ccccc12	–
Cc1cccc(-c2nc(Cn3c(=O)cc(-c4ccccc4)c4c(C)nn(C)c43)c(C)o2)c1	–
Cc1c(C(=O)Nc2ccc(Br)cc2F)oc2ccc(S(=O)(=O)N3CCC4(CC3)OCCO4)cc12	13µM
COc1ccc(N2CCN(CCCNC(=O)c3ccc4nc(N5CCCCC5)sc4c3)CC2)cc1	–
COc1cc(Cl)c(C)cc1NC(=O)c1cn(C2CCCC2)c(=O)c2c1c1ccccc1n2C	–
CCCCOc1cccc(C(=O)N(Cc2cccs2)c2ccc(OC)cc2)c1	0.32µM
COc1cc2cc(CNc3ccccc3)c(=O)n(CC(=O)Nc3cc(C)cc(C)c3)c2cc1OC	11µM
Cn1ccc2c(C(=O)NCc3cccnc3)nc(-c3cncnc3)cc21	–
CCN1CCN(C(=O)Cn2ncc3c4ccccc4n(Cc4ccccc4F)c3c2=O)CC1	11µM
COc1ccccc1-c1cccc(C=O)c1	–
COc1ccccc1CNC(=O)Cc1c(C)c2c(cc(C)c3c(C)c(C)oc32)oc1=O	–
COc1ccc(CN2COc3ccc4c(C)cc(=O)oc4c3C2)cc1	10µM
C=CCOc1cccc(C(=O)N2CCC(Cc3ccc(OC)cc3)(C(=O)OCC)CC2)c1	–
CC(=O)N1CCc2cc(Br)cc(S(=O)(=O)N3CCC(C(=O)N(C)c4cc(C)ccc4C)CC3)c21	–
CC(=O)c1cccc(-n2c(=O)c3c4c(sc3n(CC(=O)Nc3ccccc3F)c2=O)CN(C(C)=O)CC4)c1	–
COCCNC(=O)[C@@H]1C[C@H](Oc2ccccc2)CN1C(=O)c1ccncc1	–
CCc1nc(SCC(=O)Nc2ccc(NC(C)=O)cc2)n[nH]1	–
CCOC(=O)c1cnc2ccc(OC(F)(F)F)cc2c1Nc1ccccc1C(=O)O	10µM
SMILES	Pf Dd2 inh
COc1ccc(CNC(=O)c2cc(Nc3ccc(OC)cc3OC)nc3ccccc23)cc1	–
Cc1ccc(CSc2nc3cc(C(=O)NC4CCCC4)ccc3c(=O)n2Cc2ccccc2)cc1	–
O=C1CC(c2ccc(F)cc2)c2c(n3c(nc4ccccc43)[nH]c2=O)N1 (centres undefined)	–[5.79 µM]
CCCc1ccc(-c2ccc(C(=O)Oc3ccc(OCC)cc3)cc2)nc1	–
N#Cc1cccc(NC(=O)N[C@H]2[C@H](O)[C@@H](Oc3ccccc3)[C@@H]3OC[C@H]2O3)c1	–
CC1CCCCN1CCCNC(=O)Cn1ncc2c3ccccc3n(Cc3ccccc3F)c2c1=O (centres undefined)	5µM
Cc1ccccc1Nc1c(-c2ccc(Br)cc2O)nc2sccn12	2.5µM
O=C1COc2ccc(-c3ccncc3)nc2CN1Cc1ccccc1	–
Cc1ccc(CSc2oc(-c3cccs3)nc2S(=O)(=O)c2ccccc2)cc1	–
CSc1cccc(NC(=O)N[C@H]2CCN(C(=O)c3cnccn3)[C@@H]2C(=O)N[C@@H](Cc2cccs2)C(N)=O)c1	–
O=C(CSc1ncc(S(=O)(=O)c2ccc(Br)cc2)c(=O)[nH]1)NCc1ccccc1Cl	–
Cc1ccc2c(CN3CCN(c4ccc(Cl)cc4)CC3)cc(=O)oc2c1	–

Assay outcomes deposited in PubChem by National Center for Advancing Translational Sciences (NCATS).
